Assay outcomes (PubChem BioAssay)
Most compounds without a hit are left out; they make up all but 6.1% or so of the library.
RORg inh: inhibitors of mouse ROR gamma transcriptional activity; Drosophila S2 Gal4-RORgamma UAS-luciferase reporter, 20 h; Potency, µM (doses to about 53.6 µM), inactives show top-dose activity change, negative = inhibition, usual class: inhibitors; hit rate 5.4% among 310,000; AID 2551; note: % is set by controls: 0 for no effect and ±100 for the full control effect; nearly all actives have a fitted effect of over 60% in size
Target sequence (P51450 whole entry, looked up, the tested form may be a part): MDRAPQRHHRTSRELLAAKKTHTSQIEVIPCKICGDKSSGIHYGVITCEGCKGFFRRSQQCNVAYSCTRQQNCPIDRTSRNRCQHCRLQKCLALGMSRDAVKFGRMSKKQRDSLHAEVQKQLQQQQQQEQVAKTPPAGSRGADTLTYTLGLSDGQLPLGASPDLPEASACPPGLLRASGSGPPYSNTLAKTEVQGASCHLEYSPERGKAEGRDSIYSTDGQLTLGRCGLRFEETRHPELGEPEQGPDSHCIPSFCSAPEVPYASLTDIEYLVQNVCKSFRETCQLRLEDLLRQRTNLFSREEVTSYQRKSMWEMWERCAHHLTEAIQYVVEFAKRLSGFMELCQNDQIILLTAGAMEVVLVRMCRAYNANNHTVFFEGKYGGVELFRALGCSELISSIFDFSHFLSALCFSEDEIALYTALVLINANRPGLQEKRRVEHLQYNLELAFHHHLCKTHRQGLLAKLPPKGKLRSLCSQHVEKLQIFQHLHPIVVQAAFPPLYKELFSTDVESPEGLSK
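Read-out: Photinus luciferase luminescence; inhibitors lower reporter signal. Insect Schneider cells with Gal4-ROR gamma fusion under metallothionein promoter, UAS reporter; 700 uM final copper sulfate induction, 20 hr, ambient temperature.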
S2 tox: viability counter-screen for ATXN expression inhibitors. S2 cells (HEK-293 line with an ATXN2-luciferase reporter) viability, CellTiter-Fluor protease fluorescence, 24 h. Potency, µM (titrated, usually from 56.7 µM), hits mostly cytotoxic. hit rate 0.49% among 400,000; note: nearly all actives have a fitted effect of over 40% in size
HepG2 viability: HepG2 cytotoxicity, counter-screen for TGF-b inhibitors; Potency, µM (top dose mostly 46.1 µM), for the others: at the highest dose activity change, negative = cytotoxicity, most hits filed as cytotoxic; hit rate 0.76% among 410,000; HepG2 CAGA-GFP viability, ATP luminescence, 18 h
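CellTiter-Glo luminescence gave cytotoxicity after 18 hours at 37 degrees C. The cells were HepG2 CAGA-GFP in 1% FBS DMEM, stimulated with 500 pg/mL TGF-beta after compound addition. %Activity was normalised to no-cell wells (complete cell-killing) and DMSO (no toxicity), and curves were fitted and classified.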
ATXN2 expr inh: inhibitors of ATXN2 expression. HEK-293 ATXN2-luciferase reporter, luminescence, 24 h. Potency, µM (highest dose often 57 µM), inactives show at the highest dose activity change, negative = inhibition, hits mostly inhibitors. hit rate 0.72% among 360,000. AID 1745845; note: % is set by controls: 0 for no effect and ±100 for the full control effect; nearly all actives have a fitted effect of over 55% in size
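ATXN2-luciferase reporter cells (luciferase flanked by upstream and downstream ATXN2 gene portions) were treated 24 h at 37 °C with compounds at up to 57 uM. SteadyGlo luminescence gave expression; GF-AFC fluorescence gave viability.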
TGFb inhibitor: inhibitors of TGF-b signaling; HepG2 CAGA-GFP TGF-b/SMAD3 reporter, GFP fluorescence, 18 h; TGF-beta stimulated, 500 pg/mL final; AID 588855; hit rate 1.2% among 410,000; Potency, µM (highest dose often 46.1 µM), inactives show at the highest dose activity, negative = inhibition, usual class: inhibitors; note: % is set by controls: 0 for no effect and ±100 for the full control effect; nearly all actives have a fitted effect of over 65% in size
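Per well, imaged GFP fluorescence of HEPG2 CAGA-GFP cells gives the signal; cells get compound, then TGF-beta (500 pg/mL final), 18 h at 37 degrees C; %Activity versus -TGF-beta and +DMSO controls.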
Gal4-VP16 FLuc: Gal4-VP16 reporter inhibition counter-screen. Drosophila S2 Gal4-VP16 UAS-luciferase, luminescence, 20 h. hit rate 3.5% among 310,000. Potency, µM (series often up to 53.6 µM), for the others: top-dose activity, negative = inhibition, hits mostly inhibitors;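 note: Gal4-VP16 expression switched on by copper sulfate through the metallothionein promoter; % is set by controls: 0 for no effect and ±100 for the full control effect; nearly all actives have a fitted effect of over 50% in size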
Numbers without * were called inactive; [ ] = remark or other dose. Calls come from the whole dose curve; as a rule, active = well fitted curve in the direction sought with a large enough effect; inconclusive = small, poorly fitted or top-dose-only effect, or another doubt; inactive = no such curve, though single readings can be large; an effect the other way counts as inactive or inconclusive. Potency is the fitted concentration of half-maximal effect.

How did O=C(NC(=S)N1CCCc2ccccc21)c1ccccc1 do in these assays?
RORg inh: -31%; S2 tox: inactive; HepG2 viability: -11%; ATXN2 expr inh: 53%; TGFb inhibitor: -8%; Gal4-VP16 FLuc: 2%

What do the screens show for `COC(=O)c1ccccc1NC(=O)c1nc(S(=O)(=O)Cc2ccccc2F)ncc1Cl`?
S2 tox: inactive; HepG2 viability: 4%; ATXN2 expr inh: 9%; TGFb inhibitor: -2%

Results for S=c1[nH]cnc2scc(-c3ccc(Br)cc3)c12 ?
RORg inh: 0.5µM*; S2 tox: inactive; HepG2 viability: -23%; ATXN2 expr inh: inconclusive; TGFb inhibitor: -9%; Gal4-VP16 FLuc: 0.63µM*

How did COc1ccc(S(=O)(=O)Nc2cc(C)c(O)cc2C(C)C)cc1 do in these assays?
RORg inh: inconclusive; S2 tox: inactive; HepG2 viability: -2%; ATXN2 expr inh: inconclusive; TGFb inhibitor: 3%; Gal4-VP16 FLuc: 23%[0.365 µM]

Results for O=C(c1ccc(-c2ccccc2)cc1)C1CCCN(Cc2ccncc2)C1 (configuration not stated) ?
RORg inh: 11µM*; S2 tox: inactive; HepG2 viability: -27%; ATXN2 expr inh: -39%; TGFb inhibitor: -24%; Gal4-VP16 FLuc: 0%

How did CCOC(=O)c1sc(NC(=S)NC(=O)c2ccccc2)c(C(=O)OCC)c1C do in these assays?
RORg inh: 2.2µM*; S2 tox: inconclusive; HepG2 viability: -3%; ATXN2 expr inh: -2%; TGFb inhibitor: inconclusive; Gal4-VP16 FLuc: inconclusive

How did Oc1c(Br)cc(/C=N/Nc2ccc(Cl)nn2)cc1Br do in these assays?
RORg inh: 0%; HepG2 viability: 5%; ATXN2 expr inh: 11%; TGFb inhibitor: 4%; Gal4-VP16 FLuc: -21%

How did Oc1[nH]c2ccc(Br)cc2c1N=NC(=S)NCC1CCCO1 (configuration not stated) do in these assays?
RORg inh: 1.4µM*; S2 tox: inconclusive; HepG2 viability: 0%; ATXN2 expr inh: -15%; TGFb inhibitor: -4%; Gal4-VP16 FLuc: inconclusive

What do the screens show for `CCN(CC(=O)Nc1ccccc1Br)C1CCCCC1`?
RORg inh: 14%; S2 tox: inactive; HepG2 viability: 8%; ATXN2 expr inh: 5%; TGFb inhibitor: 10%; Gal4-VP16 FLuc: 5%

Results for COc1ccc(N2CC(C(=O)N/N=C/c3cc([N+](=O)[O-])ccc3O)CC2=O)cc1 (configuration not stated) ?
RORg inh: 5.6µM*; S2 tox: inactive; HepG2 viability: -18%; ATXN2 expr inh: -27%; TGFb inhibitor: -2%; Gal4-VP16 FLuc: 18µM*

How did COc1ccc(Oc2nc(-c3ccccn3)nc3ccccc23)cc1 do in these assays?
RORg inh: 0.4µM*; S2 tox: inconclusive; HepG2 viability: -35%; ATXN2 expr inh: -35%; TGFb inhibitor: inconclusive; Gal4-VP16 FLuc: 2.5µM*

What do the screens show for `Cc1cc(N2CCN(S(=O)(=O)c3ccc(Cl)cc3)CC2)c2ccccc2n1`?
RORg inh: -43%; S2 tox: inconclusive; HepG2 viability: 10µM*; ATXN2 expr inh: inconclusive; TGFb inhibitor: 14µM*; Gal4-VP16 FLuc: inconclusive

Results for COC(=O)CCC(=O)N(CCN(C(=O)CCC(=O)OC)c1ccccc1)c1ccccc1 ?
RORg inh: -3%; S2 tox: inactive; HepG2 viability: -3%; ATXN2 expr inh: -5%; TGFb inhibitor: 0%; Gal4-VP16 FLuc: -2%

What do the screens show for `CCCCCCOc1ccc(-c2nc3ccc(Br)cc3c(=O)o2)cc1`?
S2 tox: inactive; HepG2 viability: 1%; ATXN2 expr inh: 1%; TGFb inhibitor: -3%

How did COc1cccc(-c2nnc(NC(=O)c3ccc4ncsc4c3)o2)c1 do in these assays?
RORg inh: 0.56µM*; S2 tox: inactive; HepG2 viability: -17%; ATXN2 expr inh: -29%; TGFb inhibitor: -18%; Gal4-VP16 FLuc: 0.56µM*
